Reference: article PMC4081100, “A DNA-binding-site landscape and regulatory network analysis for NAC transcription factors in Arabidopsis thaliana”

Assays:
Assay in all cases: universal protein binding microarray (PBM); transcription factors of Arabidopsis thaliana; high values mean tight binding
GST-ANAC092(1-176) = molecular target: T1, GST-ANAC092(1-176) (Arabidopsis thaliana, UniProt Q9FKA0 1-176); conditions: protein: recombinant; tags: GST; chain copies: 2; dsDNA, one strand shown
T1 sequence: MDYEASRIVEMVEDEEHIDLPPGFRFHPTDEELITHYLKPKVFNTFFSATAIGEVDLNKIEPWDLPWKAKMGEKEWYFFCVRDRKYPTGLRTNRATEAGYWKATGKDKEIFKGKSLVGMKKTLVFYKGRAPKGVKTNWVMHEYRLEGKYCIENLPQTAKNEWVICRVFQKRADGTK
Method in brief: (§1)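 Each value is a normalised enrichment score (E-score) describing binding. The GST-tagged proteins, NAC-domain, full-length or DNA-binding-domain, were induced in cells (zinc-finger proteins with zinc acetate added) and purified on glutathione–Sepharose 4B. They were applied at 200 to 500 nM final, in duplicate, to double-stranded custom all-10-mer Agilent 4 × 180K arrays, and gapped and ungapped 8-mers were scored.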

GST-ANAC055(1-171) = molecular target: T2, GST-ANAC055(1-171) (Arabidopsis thaliana, UniProt Q9LDY8 1-171); conditions: protein: recombinant; tags: GST; chain copies: 2; dsDNA, one strand shown
T2 sequence: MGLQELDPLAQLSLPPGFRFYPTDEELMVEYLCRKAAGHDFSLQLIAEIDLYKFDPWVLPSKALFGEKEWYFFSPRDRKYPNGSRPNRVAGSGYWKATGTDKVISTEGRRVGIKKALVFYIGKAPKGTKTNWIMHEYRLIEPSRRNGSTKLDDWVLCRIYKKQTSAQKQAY
Method in brief: as §1

[1] = molecular target: T3, GST-ANAC092(1-285) full length (Arabidopsis thaliana, UniProt Q9FKA0 1-285); conditions: protein: recombinant; tags: GST; chain copies: 2; dsDNA, one strand shown
T3 sequence: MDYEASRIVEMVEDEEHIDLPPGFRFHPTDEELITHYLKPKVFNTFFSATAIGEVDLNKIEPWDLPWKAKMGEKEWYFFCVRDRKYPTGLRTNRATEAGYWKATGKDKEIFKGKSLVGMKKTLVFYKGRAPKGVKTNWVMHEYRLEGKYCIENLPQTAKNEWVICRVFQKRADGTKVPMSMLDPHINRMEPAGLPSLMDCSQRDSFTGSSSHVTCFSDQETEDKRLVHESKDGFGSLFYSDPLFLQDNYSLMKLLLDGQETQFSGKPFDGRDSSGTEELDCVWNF
Method in brief: as §1

GST-NAP(1-166) = molecular target: T4, GST-NAP(1-166) (Arabidopsis thaliana, UniProt O49255 1-166); conditions: protein: recombinant; tags: GST; chain copies: 2; dsDNA, one strand shown
T4 sequence: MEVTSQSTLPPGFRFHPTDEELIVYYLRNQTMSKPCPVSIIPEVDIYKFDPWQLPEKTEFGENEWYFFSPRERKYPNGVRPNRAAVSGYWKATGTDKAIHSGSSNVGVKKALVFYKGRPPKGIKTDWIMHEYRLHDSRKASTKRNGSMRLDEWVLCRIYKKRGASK
Method in brief: as §1

GST-NST2(1-184) = molecular target: T5, GST-NST2(1-184) (Arabidopsis thaliana, UniProt Q9M274 1-184); conditions: protein: recombinant; tags: GST; chain copies: 2; dsDNA, one strand shown
T5 sequence: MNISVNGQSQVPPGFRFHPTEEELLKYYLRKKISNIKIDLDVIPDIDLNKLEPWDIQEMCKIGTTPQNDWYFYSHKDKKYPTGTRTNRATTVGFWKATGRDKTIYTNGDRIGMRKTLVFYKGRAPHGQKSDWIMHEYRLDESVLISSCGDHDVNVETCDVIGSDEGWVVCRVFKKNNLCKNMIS
Method in brief: as §1

GST-SND1(1-203) = molecular target: T6, GST-SND1(1-203) (Arabidopsis thaliana, UniProt Q9LPI7 1-203); conditions: protein: recombinant; tags: GST; chain copies: 2; dsDNA, one strand shown
T6 sequence: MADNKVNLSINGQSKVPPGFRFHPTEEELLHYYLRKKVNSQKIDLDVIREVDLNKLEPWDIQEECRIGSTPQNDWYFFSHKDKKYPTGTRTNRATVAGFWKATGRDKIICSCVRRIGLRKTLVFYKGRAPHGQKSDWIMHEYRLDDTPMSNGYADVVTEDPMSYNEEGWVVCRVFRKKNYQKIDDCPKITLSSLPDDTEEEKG
Method in brief: as §1

GST-VND7 NAC domain = molecular target: T7, GST-VND7 NAC domain (Arabidopsis thaliana, UniProt Q9C8W9 9-158); conditions: protein: recombinant; tags: GST; chain copies: 2; dsDNA, one strand shown
T7 sequence: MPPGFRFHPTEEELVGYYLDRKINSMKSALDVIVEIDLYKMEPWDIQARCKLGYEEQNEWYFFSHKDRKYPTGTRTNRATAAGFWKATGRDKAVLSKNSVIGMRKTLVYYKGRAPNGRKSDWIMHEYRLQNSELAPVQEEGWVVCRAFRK
Method in brief: as §1

GST-WRKY1(266-371) = GST-WRKY1(266-371) (Arabidopsis thaliana, UniProt Q9SI37 266-371); conditions: protein: recombinant; tags: GST; dsDNA, one strand shown
Method in brief: as §1

GST-NTL6(1-168) = GST-NTL6(1-168) (Arabidopsis thaliana, UniProt Q9SCK6 1-168); conditions: protein: recombinant; tags: GST; chain copies: 2; dsDNA, one strand shown
Method in brief: as §1

GST-ANAC019 NAC domain = molecular target: T8, GST-ANAC019 NAC domain (Arabidopsis thaliana, UniProt Q9C932 14-162); conditions: protein: recombinant; tags: GST; chain copies: 2; dsDNA, one strand shown
T8 sequence: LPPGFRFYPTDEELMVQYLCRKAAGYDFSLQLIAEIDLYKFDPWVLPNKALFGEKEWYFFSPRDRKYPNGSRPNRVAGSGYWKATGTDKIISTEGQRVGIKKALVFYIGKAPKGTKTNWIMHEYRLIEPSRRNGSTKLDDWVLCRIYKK
Method in brief: as §1

GST-NTL8 NAC domain = molecular target: T9, GST-NTL8 NAC domain (Arabidopsis thaliana, UniProt Q9XIN7 14-156); conditions: protein: recombinant; tags: GST; chain copies: 2; dsDNA, one strand shown
T9 sequence: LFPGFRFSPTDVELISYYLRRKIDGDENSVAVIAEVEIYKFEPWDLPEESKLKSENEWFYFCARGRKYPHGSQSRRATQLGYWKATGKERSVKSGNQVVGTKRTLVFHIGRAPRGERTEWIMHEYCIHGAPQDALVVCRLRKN
Method in brief: as §1

GST-ATAF1 NAC domain = molecular target: T10, GST-ATAF1 NAC domain (Arabidopsis thaliana, UniProt Q39013 7-158); conditions: protein: recombinant; tags: GST; chain copies: 2; dsDNA, one strand shown
T10 sequence: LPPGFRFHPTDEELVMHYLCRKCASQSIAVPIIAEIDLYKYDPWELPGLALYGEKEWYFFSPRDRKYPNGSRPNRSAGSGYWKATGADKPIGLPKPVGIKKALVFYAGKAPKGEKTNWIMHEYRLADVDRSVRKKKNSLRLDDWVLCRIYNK
Method in brief: as §1

Sequence of GST-NTL6(1-168) (Q9SCK6 1-168): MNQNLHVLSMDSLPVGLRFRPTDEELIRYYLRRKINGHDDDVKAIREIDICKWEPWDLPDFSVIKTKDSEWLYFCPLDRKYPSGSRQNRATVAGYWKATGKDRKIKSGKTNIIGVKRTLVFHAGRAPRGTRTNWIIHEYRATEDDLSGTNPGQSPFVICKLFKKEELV
Sequence of GST-WRKY1(266-371) (Q9SI37 266-371): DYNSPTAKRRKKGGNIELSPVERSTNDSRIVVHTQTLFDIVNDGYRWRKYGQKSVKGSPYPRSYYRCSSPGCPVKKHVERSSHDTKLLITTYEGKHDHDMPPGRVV

CTAGCGTA was tested, and the binding signal (GST-ANAC092(1-176)) was 0.262 E-score, the binding signal (GST-ANAC055(1-171)) was 0.0674 E-score and the binding signal [1] was 0.398 E-score. It also gave a binding signal (GST-NAP(1-166)) of 0.0722 E-score, a binding signal (GST-NST2(1-184)) of 0.168 E-score and a binding signal (GST-SND1(1-203)) of 0.45 E-score. For the same sequence, the binding signal (GST-VND7 NAC domain) was 0.118 E-score.
In the case of CGTAGACC, the binding signal (GST-SND1(1-203)) is reported as 0.0522 E-score and the binding signal (GST-WRKY1(266-371)) is reported as 0.434 E-score.
With AAGTCAGT the binding signal (GST-SND1(1-203)) was 0.0862 E-score and the binding signal (GST-WRKY1(266-371)) was 0.411 E-score.
AAACCCTC gave a binding signal (GST-NTL6(1-168)) of 0.141 E-score, a binding signal (GST-ANAC019 NAC domain) of 0.0591 E-score and a binding signal (GST-ANAC055(1-171)) of 0.134 E-score. It also gave a binding signal (GST-NAP(1-166)) of 0.0744 E-score, a binding signal (GST-NTL8 NAC domain) of 0.414 E-score and a binding signal (GST-SND1(1-203)) of 0.101 E-score. It also gave a binding signal (GST-VND7 NAC domain) of 0.1 E-score.
Work on GAGGGTAA yielded a binding signal (GST-ANAC092(1-176)) of 0.0757 E-score, a binding signal (GST-NTL6(1-168)) of 0.17 E-score and a binding signal (GST-ANAC055(1-171)) of 0.0669 E-score. For the same sequence, the binding signal (GST-ATAF1 NAC domain) was 0.123 E-score, the binding signal [1] was 0.109 E-score and the binding signal (GST-NST2(1-184)) was 0.173 E-score. It also gave a binding signal (GST-NTL8 NAC domain) of 0.474 E-score, a binding signal (GST-SND1(1-203)) of 0.108 E-score and a binding signal (GST-VND7 NAC domain) of 0.079 E-score.
ACGCCATG was tested, and the binding signal (GST-ANAC092(1-176)) was 0.336 E-score, the binding signal [1] was 0.404 E-score and the binding signal (GST-NAP(1-166)) was 0.154 E-score. For the same sequence, the binding signal (GST-NST2(1-184)) was 0.128 E-score, the binding signal (GST-SND1(1-203)) was 0.222 E-score and the binding signal (GST-VND7 NAC domain) was 0.0848 E-score.
For TGAAGCAA, the binding signal (GST-ANAC092(1-176)) was 0.232 E-score, the binding signal (GST-NTL6(1-168)) was 0.389 E-score and the binding signal (GST-ANAC019 NAC domain) was 0.0575 E-score. It also gave a binding signal [1] of 0.32 E-score, a binding signal (GST-NST2(1-184)) of 0.314 E-score and a binding signal (GST-NTL8 NAC domain) of 0.422 E-score. For the same sequence, the binding signal (GST-SND1(1-203)) was 0.447 E-score and the binding signal (GST-VND7 NAC domain) was 0.187 E-score.
Sequence GGCGTCAA has a binding signal (GST-SND1(1-203)) of 0.0673 E-score and a binding signal (GST-WRKY1(266-371)) of 0.401 E-score.
ACCCCGCC showed a binding signal (GST-ANAC092(1-176)) of 0.271 E-score, a binding signal (GST-NTL6(1-168)) of 0.182 E-score and a binding signal (GST-ANAC019 NAC domain) of 0.295 E-score. It also gave a binding signal (GST-ANAC055(1-171)) of 0.123 E-score, a binding signal (GST-ATAF1 NAC domain) of 0.253 E-score and a binding signal [1] of 0.264 E-score. The binding signal (GST-NAP(1-166)) was 0.1 E-score, the binding signal (GST-NST2(1-184)) was 0.213 E-score and the binding signal (GST-NTL8 NAC domain) was 0.284 E-score. The binding signal (GST-SND1(1-203)) was 0.32 E-score and the binding signal (GST-VND7 NAC domain) was 0.241 E-score.
CGAAGCAA showed a binding signal (GST-ANAC092(1-176)) of 0.243 E-score, a binding signal (GST-NTL6(1-168)) of 0.325 E-score and a binding signal [1] of 0.271 E-score. The binding signal (GST-NST2(1-184)) was 0.208 E-score, the binding signal (GST-NTL8 NAC domain) was 0.339 E-score and the binding signal (GST-SND1(1-203)) was 0.427 E-score. The binding signal (GST-VND7 NAC domain) was 0.169 E-score.
Sequence CGTTGACA has a binding signal (GST-SND1(1-203)) of 0.0727 E-score and a binding signal (GST-WRKY1(266-371)) of 0.464 E-score.
CCAAGTCA showed a binding signal (GST-SND1(1-203)) of 0.0686 E-score and a binding signal (GST-WRKY1(266-371)) of 0.426 E-score.
Work on GAAGGAAA yielded a binding signal (GST-ANAC092(1-176)) of 0.243 E-score, a binding signal (GST-NTL6(1-168)) of 0.455 E-score and a binding signal (GST-ANAC019 NAC domain) of 0.118 E-score. It also gave a binding signal (GST-ANAC055(1-171)) of 0.184 E-score, a binding signal (GST-ATAF1 NAC domain) of 0.096 E-score and a binding signal [1] of 0.131 E-score. For the same sequence, the binding signal (GST-NST2(1-184)) was 0.214 E-score, the binding signal (GST-NTL8 NAC domain) was 0.485 E-score and the binding signal (GST-SND1(1-203)) was 0.234 E-score. It also gave a binding signal (GST-VND7 NAC domain) of 0.108 E-score.
AGCTTTCC was tested, and the binding signal (GST-ANAC092(1-176)) was 0.171 E-score, the binding signal (GST-NTL6(1-168)) was 0.233 E-score and the binding signal (GST-ANAC019 NAC domain) was 0.126 E-score. For the same sequence, the binding signal (GST-ANAC055(1-171)) was 0.111 E-score, the binding signal [1] was 0.133 E-score and the binding signal (GST-NTL8 NAC domain) was 0.434 E-score. The binding signal (GST-SND1(1-203)) was 0.123 E-score and the binding signal (GST-VND7 NAC domain) was 0.116 E-score.
